# According to PubChem BioAssay (NCATS):
# Active and inactive are the calls of the source. Entries that show only a call come without a potency. Calls come from the whole dose curve; as a rule, active = well fitted inhibition curve with a large enough effect; inconclusive = small, poorly fitted or top-dose-only effect; inactive = no such curve, though single readings can be large or run the other way.
# Molecular target: Single-stranded DNA cytosine deaminase (Homo sapiens) (UniProt Q9GZX7)
# Test: Validation qHTS assay for inhibitors of Activation Induced Cytidine Deaminase (AID): AID signal (AID 1347429)
# Settings: Recombinant AID, FRET ssDNA deamination with UDG, fluorescence; series mostly up to 115 µM
# Text: Assay Provider (PI) Patricia Gearhart Ph.D. National Institute on Aging National Institute of Health (NIH), Bethesda, MD Assay Provider (PI) Rahul Kohli Ph.D. Perelman School of Medicine University of Pennsylvania, Philadelphia, PA Activation-Induced Deaminase (AID) is a cytosine deaminase which converts cytosine into uracil within stretches of ssDNA. The presence of uracil in DNA initiates a cascade of mutagenic DNA repair to introduce point mutations and DNA double strand breaks. Specific targeting of AID to the immunoglobulin heavy chain loci (Igh) promotes mutagenesis in the antibody variable region for somatic hypermutation (SHM) or switch regions leading to class switch recombination (CSR). However, AID also plays a role in accumulating unnecessary mutations across the genome. Mis-targeting of AID results in the initiation of tumor development and leads to greater drug resistance among cancer cells when continually expressed. To identify an AID inhibitor, a small molecule library will be screened in collaboration with NCATS core facility at NIH. To confirm biological function, inhibitors will be examined in an in vitro murine B-cell activation assay and subsequent secondary validation screens. Top molecules will be further screened to identify inhibitory efficacy against a wild type primary splenocytes assay. Using these approaches, we hope to identify a small molecule with great efficacy and low toxicity for use as a molecular probe to further characterize AID's intricacies, or even as a therapeutic. A FRET based analysis of cytosine deamination, was developed to identify potential inhibitors of AID catalytic activity. This screen has two signal output, Read 1 evaluates the AID inhibition response. The second readout (Read 2) evaluates UDG response and is uses as a counterscreen to exclude false positive inhibitors. Inhibition in AID and inactivity in the UDG signal is the desired outcome for this assay.
# PROTOCOL TABLE SEQUENCE No. (e.g., 1, 2, 3, etc.); […] (e.g., Cells, Incubation, Reagent, etc.); VALUE; DESCRIPTION 1a; Reagent; 3 uL; [4/3x] […] 250 nM DJC20 / 250 nM DJC23 [Substrate] 5; Time; 4 hr; incubation at room temperature 6; Reagent; 4 uL; [2x] 250 mM NaOH 7; Time; 15 sec; centrifuge at 1000 rpm 8; Time; 30 min; incubation at room temperature 9a; Detection; fluorescence (Read 1: AID); EnVision (PerkinElmer) plate reader, 540 excitation and 590 emission filters 9b; Detection; fluorescence (Read 2: UDG); EnVision (PerkinElmer) plate reader, 560 excitation and 665 emission filters NOTES (numbers refer to sequence above) 1a; Reagents were dispensed in a medium-binding black solid-bottom Greiner plates (789176F) using a BioRptr liquid dispenser. Dispense 3 uL of [4/3x] 1 uM AID (provided by Kohli lab) and [4/3x] 2 U/mL UDG (NEB M0280L) into columns 1, 2, 5 to 48. 1b; Dispense 3 uL of [4/3x] 2 U/mL UDG into column 3. 1c; Dispense 3 uL of [4/3x] 1 uM AID into column 4. 2a; Compound ([…] [uM] (0.64; 3.2; 16; 80; 400; 2,000; 10,000; 20,000) double pin-transferred (Dip Factor = 2) using the Kalypsys (Wako USA) pintool equipped with a 1536 pinhead for a final concentration range of 7.32 nM - 114 uM. 2b; 10 mM Aurintricarboxylic Acid (Sigma A1895) (ATA, 8-point, n = 2, 1:2.5 dilution in column 2) double pin-transferred (Dip Factor = 2) using the Kalypsys (Wako USA) pintool equipped with a 1536 pinhead for a [final] range of 186 nM - 114 uM. 3; Room temperature incubation. 4; Dispense 1 uL of substrate mixture from the Kohli lab [4x] […] DJC20 and [4x] 250 nM DJC23 into columns 1 to 48 . 5; Room temperature incubation. 6; Dispense 4 uL of substrate mixture [2x] 250 mM NaOH into columns 1 to 48. 7; Centrifugation step to remove bubbles. 8; Room temperature incubation 9a; Fluorescence signal (column label AID) was read using the EnVision plate reader. Excitation filter = 540(8) nm, barcode = 311; Emission filter = 590(20) nm, barcode = 217; Mirror = D555, barcode = 405. […]
# Potency is the fitted concentration of half-maximal effect.
# Single-stranded DNA cytosine deaminase (Homo sapiens), sequence (Q9GZX7 whole entry, looked up): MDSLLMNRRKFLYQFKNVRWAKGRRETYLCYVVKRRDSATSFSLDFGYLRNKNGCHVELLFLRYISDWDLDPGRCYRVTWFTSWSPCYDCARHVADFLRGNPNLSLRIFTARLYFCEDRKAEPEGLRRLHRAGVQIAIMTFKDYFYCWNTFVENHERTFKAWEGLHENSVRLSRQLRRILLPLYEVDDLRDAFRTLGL
row,Compound,Potency
1,Clc1cccc(Cl)c1NC1=NCCN1,inactive
2,Cn1cnc([N+](=O)[O-])c1Sc1ncnc2nc[nH]c12,inactive
3,CC(=O)Oc1ccccc1C(=O)O,inactive
4,O=NN(CCCl)C(=O)NCCCl,inactive
5,Cc1oncc1C(=O)Nc1ccc(C(F)(F)F)cc1,inactive
6,Cc1cccc(-c2[nH]c(C(C)(C)C)nc2-c2ccc3nccnc3c2)n1,inactive
7,CC(C)(C)NCC(O)c1ccc(O)c(CO)c1 (stereo not given),inactive
8,NC(N)=NC(=O)c1nc(Cl)c(N)nc1N,inactive
9,NC(=O)c1cnccn1,inactive
10,N[C@@H]1CONC1=O,inactive
11,CCOC(=O)N1CCC(=C2c3ccc(Cl)cc3CCc3cccnc32)CC1,inactive
12,NNCCc1ccccc1,inactive
13,O=C1CCc2cc(OCCCCc3nnnn3C3CCCCC3)ccc2N1,inactive
14,OC(CCN1CCCCC1)(c1ccccc1)C1CC2C=CC1C2 (stereo not given),inactive
15,Nc1ccc(S(=O)(=O)Nc2ccnn2-c2ccccc2)cc1,inactive
16,CC(C)NCC(O)COc1ccc(COCCOC(C)C)cc1 (stereo not given),inactive
17,CCCCNc1cc(C(=O)O)cc(S(N)(=O)=O)c1Oc1ccccc1,inactive
18,CCn1cc(C(=O)O)c(=O)c2cc(F)c(N3CCNC(C)C3)c(F)c21 (stereo not given),inactive
19,Nc1nc2ccc(OC(F)(F)F)cc2s1,inactive
20,O=C(Nc1nc2ccccc2n1CCN1CCOCC1)c1cccc([N+](=O)[O-])c1,inactive

row,Compound,Potency
1,CC(C)C[C@H](NC(=O)[C@@H](O)[C@H](N)Cc1ccccc1)C(=O)O,inactive
2,c1ccc([C@H]2CN3CCSC3=N2)cc1,inactive
3,CN1CCN(CCCN2c3ccccc3Sc3ccc(C(F)(F)F)cc32)CC1,inactive
4,O=C(O)COCCN1CCN(C(c2ccccc2)c2ccc(Cl)cc2)CC1 (stereo not given),inactive
5,Cc1[nH]c(=O)c(C#N)cc1-c1ccncc1,inactive
6,NCCCC(N)(C(=O)O)C(F)F (stereo not given),inactive
7,Nc1ncnc2nc(-c3ccc(N4CCOCC4)nc3)cc(-c3cccc(Br)c3)c12,inactive
8,O=c1n(CCCN2CCN(c3cccc(Cl)c3)CC2)nc2ccccn12,inactive
9,Cc1cn[nH]c1,inactive
10,CC(C)(Sc1ccc(CCN(CCCCC2CCCCC2)C(=O)NC2CCCCC2)cc1)C(=O)O,79.4 µM (active)
11,C1COC(NC(C2CC2)C2CC2)=N1,inactive
12,O=c1[nH]cnc2[nH]ncc12,inactive
13,CC(C[N+](C)(C)C)OC(N)=O (stereo not given),inactive
14,Cc1ccccc1C(OCCN(C)C)c1ccccc1 (stereo not given),inactive
15,Cc1[nH]c(=O)c(C#N)cc1-c1ccc2nccn2c1,inactive
16,CCC(C)N(C)C(=O)c1cc2ccccc2c(-c2ccccc2Cl)n1 (stereo not given),inactive
17,NC[C@H](O)c1ccc(O)c(O)c1,inactive
18,CNC[C@H](O)c1cccc(O)c1,inactive
19,NS(=O)(=O)c1cc2c(cc1Cl)NC=NS2(=O)=O,inactive
20,NCCc1ccc(O)c(O)c1,inactive
